Test results taken from PubChem BioAssay (EPA / NIEHS).
Activity calls are given as the source filed them. The calls were made as follows: active = hit-call score of the fitted dose curve at least 0.9, where 1 is the maximum; inactive = score below 0.9.

Experiments:
[1] = ATG_GLI_CIS: Attagene CIS-FACTORIAL HepG2 Assay for human Zinc Finger Protein GLI1 (AID 2282945); conditions: HepG2, Attagene cis-factorial reporter mRNA, GLI element; actives raise or lower the signal
Method in brief: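 HepG2 cells transiently transfected with cis-promoter multiplexed reporter units report endogenous transcription factor activity. After 24 h chemical exposure, reporter mRNA was quantified by RT-PCR, 6-FAM labelling, HpaI digestion and capillary electrophoresis, with bidirectional fitting against DMSO.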

[2] = target: Bile acid receptor (Homo sapiens) (UniProt Q96RI1); experiment: ATG_IR1_CIS: Attagene CIS-FACTORIAL HepG2 Assay for human Nuclear Receptor Subfamily 1 Group H Member 4 (NR1H4), IR1 submotif (AID 2282946); conditions: IR1 reporter transcription, actives raise or lower the signal
Bile acid receptor (Homo sapiens), sequence (Q96RI1 whole entry, looked up): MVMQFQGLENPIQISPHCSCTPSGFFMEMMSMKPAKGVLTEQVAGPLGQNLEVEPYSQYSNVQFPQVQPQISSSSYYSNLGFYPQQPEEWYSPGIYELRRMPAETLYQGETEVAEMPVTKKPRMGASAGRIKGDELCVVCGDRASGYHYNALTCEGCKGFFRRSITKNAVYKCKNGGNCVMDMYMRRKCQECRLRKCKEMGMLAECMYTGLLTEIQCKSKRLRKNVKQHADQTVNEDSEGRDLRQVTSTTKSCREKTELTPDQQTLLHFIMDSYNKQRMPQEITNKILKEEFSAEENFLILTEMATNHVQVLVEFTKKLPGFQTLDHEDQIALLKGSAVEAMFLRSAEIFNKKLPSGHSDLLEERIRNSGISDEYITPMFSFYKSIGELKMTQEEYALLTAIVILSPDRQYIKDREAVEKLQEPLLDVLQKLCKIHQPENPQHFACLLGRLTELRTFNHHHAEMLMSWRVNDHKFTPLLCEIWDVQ
Method in brief: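 Readout: reporter transcript levels by RT-PCR with fluorescent capillary electrophoresis, from HepG2 cells transiently transfected with multiplexed cis-regulated reporters and dosed 24 h. Gain- or loss-of-signal fitted versus DMSO negative control.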

[3] = ATG_GRE_CIS: Attagene CIS-FACTORIAL HepG2 Assay for human Glucocorticoid Response Elements (GRE) (AID 2282947); conditions: HepG2 GRE cis-reporter, Attagene multiplex mRNA; actives raise or lower the signal
Method in brief: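 Cells (HepG2) bearing transfected cis-promoter reporter transcription units were treated with chemical for 24 hours. Reporter mRNA was measured via RT-PCR with capillary electrophoresis, and activity was fitted in both directions relative to DMSO.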

[4] = ATG_M_32_CIS: Attagene CIS-FACTORIAL HepG2 Assay for M32 Transcription Factor (Internal Marker) (AID 2282949); conditions: HepG2 Attagene cis-factorial M32 reporter, mRNA; actives raise or lower the signal;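 also: background control marker of the multiplexed CIS panel rather than a real target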
Method in brief: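 HepG2 human liver cells transiently transfected with cis-promoter-driven multiple reporter transcription units, dosed 24 h. Reporter mRNA quantified by RT-PCR, FAM-labelled primer extension, HpaI digest and capillary electrophoresis; bidirectional fit versus DMSO baseline.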

[5] = ATG_M_06_CIS: Attagene CIS-FACTORIAL HepG2 Assay for M06 Transcription Factor (Internal Marker) (AID 2282950); conditions: HepG2 Attagene CIS-FACTORIAL M06 internal marker reporter; actives raise or lower the signal
Method in brief: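 Fluorescence-labelled RT-PCR products from cis-promoter reporter units, cut with HpaI and resolved by capillary electrophoresis, give the signal. Cells are human HepG2, dosed for 24 h. Serves as background control, fitted relative to DMSO.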

[6] = target: Hypoxia-inducible factor 1-alpha (Homo sapiens) (UniProt Q16665); experiment: ATG_HIF1a_CIS: Attagene CIS-FACTORIAL HepG2 Assay for human Hypoxia Inducible Factor 1 (HIF1A) (AID 2282951); conditions: HepG2 Attagene cis-factorial HIF1a reporter transcription; actives raise or lower the signal
Hypoxia-inducible factor 1-alpha (Homo sapiens), sequence (Q16665 whole entry, looked up): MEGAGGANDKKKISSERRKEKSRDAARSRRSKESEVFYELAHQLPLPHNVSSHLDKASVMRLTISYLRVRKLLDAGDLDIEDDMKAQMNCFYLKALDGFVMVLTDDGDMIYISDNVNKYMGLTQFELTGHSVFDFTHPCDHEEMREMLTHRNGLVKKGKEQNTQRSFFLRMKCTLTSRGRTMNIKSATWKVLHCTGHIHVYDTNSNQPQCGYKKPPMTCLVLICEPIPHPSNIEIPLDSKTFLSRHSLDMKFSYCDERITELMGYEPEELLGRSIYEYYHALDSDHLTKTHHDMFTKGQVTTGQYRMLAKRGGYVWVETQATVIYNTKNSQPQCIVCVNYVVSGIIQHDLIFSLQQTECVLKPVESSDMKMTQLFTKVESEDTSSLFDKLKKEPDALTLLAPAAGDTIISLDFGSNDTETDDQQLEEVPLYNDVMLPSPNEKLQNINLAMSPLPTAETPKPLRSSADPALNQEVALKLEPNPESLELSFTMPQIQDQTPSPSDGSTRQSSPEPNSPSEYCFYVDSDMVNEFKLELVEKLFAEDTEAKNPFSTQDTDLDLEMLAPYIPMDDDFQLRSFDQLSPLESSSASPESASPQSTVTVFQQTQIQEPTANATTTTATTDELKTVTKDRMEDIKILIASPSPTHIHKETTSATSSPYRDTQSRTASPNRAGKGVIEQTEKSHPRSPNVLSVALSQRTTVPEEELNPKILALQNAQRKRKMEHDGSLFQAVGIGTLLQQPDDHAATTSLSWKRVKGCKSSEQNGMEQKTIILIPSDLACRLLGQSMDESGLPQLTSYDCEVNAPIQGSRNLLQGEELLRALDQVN
Method in brief: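 After 24 h chemical exposure of reporter-transfected HepG2 cells, reporter cDNA was PCR-amplified, labelled by 6-FAM primer extension (2 min 95 C, 20 s 68 C, 10 min 72 C), HpaI-cut (2 h, 37 C) and analysed by CE.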

[7] = target: Hepatocyte nuclear factor 6 (Homo sapiens) (UniProt Q9UBC0); experiment: ATG_HNF6_CIS: Attagene CIS-FACTORIAL HepG2 Assay for human Hepatocyte Nuclear Factor 6 (HNF6) (AID 2282952); conditions: HepG2 Attagene cis-factorial HNF6 reporter transcription; actives raise or lower the signal
Hepatocyte nuclear factor 6 (Homo sapiens), sequence (Q9UBC0 whole entry, looked up, the tested form may be a part): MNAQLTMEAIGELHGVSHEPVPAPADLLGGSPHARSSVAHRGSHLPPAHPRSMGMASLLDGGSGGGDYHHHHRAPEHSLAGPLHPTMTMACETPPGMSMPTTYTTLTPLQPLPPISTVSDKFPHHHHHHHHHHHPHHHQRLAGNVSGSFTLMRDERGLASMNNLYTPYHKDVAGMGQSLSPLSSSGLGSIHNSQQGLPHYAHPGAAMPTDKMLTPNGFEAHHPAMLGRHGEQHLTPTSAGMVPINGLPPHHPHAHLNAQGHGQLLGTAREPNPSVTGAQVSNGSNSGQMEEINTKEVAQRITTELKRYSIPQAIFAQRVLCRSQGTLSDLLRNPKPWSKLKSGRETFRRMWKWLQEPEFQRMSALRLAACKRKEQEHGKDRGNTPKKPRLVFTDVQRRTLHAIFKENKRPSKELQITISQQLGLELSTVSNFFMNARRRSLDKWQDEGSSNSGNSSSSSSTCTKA
Method in brief: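 First, HepG2 cells were transfected with the multiplexed cis reporter library and dosed with chemical for 24 h. Next, RNA was reverse-transcribed, PCR-amplified and fluorescently labelled. Finally, HpaI-digested fragments were read by capillary electrophoresis.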

[8] = target: Heat shock factor protein 1 (Homo sapiens) (UniProt Q00613); experiment: ATG_HSE_CIS: Attagene CIS-FACTORIAL HepG2 Assay for human Heat Shock Transcription Factor 1 (HSE) (AID 2282953); conditions: HepG2 HSE cis-reporter, Attagene RNA transcription; actives raise or lower the signal
Heat shock factor protein 1 (Homo sapiens), sequence (Q00613 whole entry, looked up): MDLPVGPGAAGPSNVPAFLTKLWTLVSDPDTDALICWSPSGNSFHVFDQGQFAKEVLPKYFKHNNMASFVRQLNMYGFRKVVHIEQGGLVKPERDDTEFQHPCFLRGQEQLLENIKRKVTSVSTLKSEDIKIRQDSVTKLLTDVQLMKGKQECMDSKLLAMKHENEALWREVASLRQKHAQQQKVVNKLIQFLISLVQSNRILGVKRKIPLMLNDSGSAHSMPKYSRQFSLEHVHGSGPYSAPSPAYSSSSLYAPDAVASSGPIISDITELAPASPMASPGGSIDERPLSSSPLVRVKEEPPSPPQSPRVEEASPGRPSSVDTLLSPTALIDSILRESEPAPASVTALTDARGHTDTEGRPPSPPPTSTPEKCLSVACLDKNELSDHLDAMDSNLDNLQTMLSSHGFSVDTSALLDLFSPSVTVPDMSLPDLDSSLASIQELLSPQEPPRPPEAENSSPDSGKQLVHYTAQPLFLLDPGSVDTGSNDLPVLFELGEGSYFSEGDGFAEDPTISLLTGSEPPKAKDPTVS
Method in brief: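 After a 24 h incubation with test chemical, transfected HepG2 cells were harvested for RNA; reporter transcripts were measured by RT-PCR and capillary electrophoresis. Values reflect gain or loss of signal relative to DMSO.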

[9] = ATG_MRE_CIS: Attagene CIS-FACTORIAL HepG2 Assay for human Metal Responsive Element (MRE) (AID 2282954); conditions: HepG2 MRE cis-reporter transcription, Attagene multiplex; actives raise or lower the signal
Method in brief: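 Cells were transfected with cis-promoter reporter transcription units, then dosed for 24 h. RNA was reverse-transcribed, amplified, fluorescently labelled and resolved by capillary electrophoresis, and activity was fitted in both directions relative to DMSO.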

[10] = ATG_PBREM_CIS: Attagene CIS-FACTORIAL HepG2 Assay for human Phenobarbital-responsive Enhancer Module (PBREM) (AID 2282955); conditions: HepG2 PBREM cis-reporter, Attagene multiplexed transcription; actives raise or lower the signal
Method in brief: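 Measures endogenous factor action on a phenobarbital-responsive enhancer module. HepG2 transiently carrying cis reporters, 24 h treatment, mRNA read-out by RT-PCR plus capillary electrophoresis.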

[11] = target: Paired box protein Pax-6 (Homo sapiens) (UniProt P26367); experiment: ATG_Pax6_CIS: Attagene CIS-FACTORIAL HepG2 Assay for human Paired Box 6 (PAX6) (AID 2282956); conditions: HepG2 CIS-FACTORIAL PAX6 reporter transcription, RNA readout; actives raise or lower the signal
Paired box protein Pax-6 (Homo sapiens), sequence (P26367 whole entry, looked up): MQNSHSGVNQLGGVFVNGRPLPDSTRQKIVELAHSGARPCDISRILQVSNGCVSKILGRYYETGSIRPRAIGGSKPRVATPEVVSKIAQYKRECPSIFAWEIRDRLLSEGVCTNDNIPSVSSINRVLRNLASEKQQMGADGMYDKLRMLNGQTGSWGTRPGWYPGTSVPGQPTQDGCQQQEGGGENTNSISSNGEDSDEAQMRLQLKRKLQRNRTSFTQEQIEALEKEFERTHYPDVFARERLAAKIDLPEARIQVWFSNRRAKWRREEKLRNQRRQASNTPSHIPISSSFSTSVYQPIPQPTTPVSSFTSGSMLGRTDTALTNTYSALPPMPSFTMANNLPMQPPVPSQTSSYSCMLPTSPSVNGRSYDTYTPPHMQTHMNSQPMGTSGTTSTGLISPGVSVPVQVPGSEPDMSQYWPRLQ
Method in brief: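 DMSO-referenced bidirectional fits of reporter mRNA fluorescence; HepG2 with transient cis-promoter MRTUs, 24 h post-dose, RT-PCR plus capillary electrophoresis detection.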

[12] = ATG_PPRE_CIS: Attagene CIS-FACTORIAL HepG2 Assay for human Peroxisome Proliferator-activated Response Element (PPRE) (AID 2282958); conditions: HepG2 PPRE cis-element reporter, Attagene transcription factor profiling; actives raise or lower the signal
Method in brief: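 PPRE activity in HepG2: transient cis-reporter transfection, 24 h compound incubation, reporter mRNA by RT-PCR and CE fluorescence; gain/loss fitted against DMSO.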

[13] = ATG_RORE_CIS: Attagene CIS-FACTORIAL HepG2 Assay for human RAR-related Orphan Receptor Element (RORE) (AID 2282959); conditions: HepG2 Attagene cis-factorial RORE reporter, mRNA; actives raise or lower the signal
Method in brief: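 A 24-hour exposure of transfected HepG2 hepatoma cells precedes RNA isolation and reporter RT-PCR. Labeled products are digested with HpaI and resolved by capillary electrophoresis, with gain or loss of signal scored relative to DMSO.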

[14] = ATG_Sox_CIS: Attagene CIS-FACTORIAL HepG2 Assay for human SRY-box transcription factor (SOX) (AID 2282960); conditions: HepG2 Attagene cis-factorial SOX reporter, mRNA; actives raise or lower the signal
Method in brief: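 HepG2, cis reporter units, 24 h exposure. Reporter mRNA: RT-PCR → FAM labelling → HpaI → CE fluorescence. Bidirectional fit vs DMSO.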

[15] = target: Transcription factor Sp1 (Homo sapiens) (UniProt P08047); experiment: ATG_Sp1_CIS: Attagene CIS-FACTORIAL HepG2 Assay for human Specificity Protein 1 (Sp1) (AID 2282961); conditions: HepG2 Sp1 cis-reporter transcription, actives raise or lower the signal
Transcription factor Sp1 (Homo sapiens), sequence (P08047 whole entry, looked up, the tested form may be a part): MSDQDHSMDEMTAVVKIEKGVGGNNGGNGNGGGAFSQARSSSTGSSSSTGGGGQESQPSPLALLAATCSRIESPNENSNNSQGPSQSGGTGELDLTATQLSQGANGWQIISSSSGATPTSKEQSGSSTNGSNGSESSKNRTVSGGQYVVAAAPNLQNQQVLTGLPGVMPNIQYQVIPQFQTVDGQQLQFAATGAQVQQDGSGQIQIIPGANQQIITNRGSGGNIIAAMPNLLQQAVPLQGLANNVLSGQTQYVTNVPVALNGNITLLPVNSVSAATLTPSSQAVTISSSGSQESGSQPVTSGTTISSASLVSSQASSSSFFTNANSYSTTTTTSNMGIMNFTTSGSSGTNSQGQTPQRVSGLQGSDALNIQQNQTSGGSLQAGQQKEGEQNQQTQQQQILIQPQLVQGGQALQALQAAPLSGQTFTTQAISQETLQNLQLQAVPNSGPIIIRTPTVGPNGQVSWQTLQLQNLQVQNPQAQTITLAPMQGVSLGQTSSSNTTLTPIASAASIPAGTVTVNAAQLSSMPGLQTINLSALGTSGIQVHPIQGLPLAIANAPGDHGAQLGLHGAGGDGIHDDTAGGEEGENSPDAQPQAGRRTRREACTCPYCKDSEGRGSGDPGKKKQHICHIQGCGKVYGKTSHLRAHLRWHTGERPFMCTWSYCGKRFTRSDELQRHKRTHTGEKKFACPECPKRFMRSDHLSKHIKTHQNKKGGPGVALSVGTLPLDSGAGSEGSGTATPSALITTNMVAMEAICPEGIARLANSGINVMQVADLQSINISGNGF
Method in brief: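 Liver-derived HepG2 cells, cis-element reporter library, 24 h treatment; RNA isolated, cDNA amplified with reporter-specific primers, FAM-labeled fragments sized on capillary analyzer. DMSO baseline, bidirectional curve fit.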

[16] = ATG_SREBP_CIS: Attagene CIS-FACTORIAL HepG2 Assay for human Sterol Regulatory Element Binding (SREBP) (AID 2282962); conditions: HepG2 Attagene cis-factorial SREBP reporter, mRNA; actives raise or lower the signal
Method in brief: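 In this cis-format assay, HepG2 liver cells express reporters controlled by promoter elements responsive to native transcription factors. Exposure lasts 24 h; reporter mRNA fluorescence from capillary electrophoresis gives the signal, fitted bidirectionally against DMSO.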

[17] = target: Signal transducer and activator of transcription 3 (Homo sapiens) (UniProt P40763); experiment: ATG_STAT3_CIS: Attagene CIS-FACTORIAL HepG2 Assay for human Signal Transducer and Activator of Transcription 3 (STAT3) (AID 2282963); conditions: HepG2, Attagene cis-factorial STAT3 reporter transcription; actives raise or lower the signal
Signal transducer and activator of transcription 3 (Homo sapiens), sequence (P40763 whole entry, looked up): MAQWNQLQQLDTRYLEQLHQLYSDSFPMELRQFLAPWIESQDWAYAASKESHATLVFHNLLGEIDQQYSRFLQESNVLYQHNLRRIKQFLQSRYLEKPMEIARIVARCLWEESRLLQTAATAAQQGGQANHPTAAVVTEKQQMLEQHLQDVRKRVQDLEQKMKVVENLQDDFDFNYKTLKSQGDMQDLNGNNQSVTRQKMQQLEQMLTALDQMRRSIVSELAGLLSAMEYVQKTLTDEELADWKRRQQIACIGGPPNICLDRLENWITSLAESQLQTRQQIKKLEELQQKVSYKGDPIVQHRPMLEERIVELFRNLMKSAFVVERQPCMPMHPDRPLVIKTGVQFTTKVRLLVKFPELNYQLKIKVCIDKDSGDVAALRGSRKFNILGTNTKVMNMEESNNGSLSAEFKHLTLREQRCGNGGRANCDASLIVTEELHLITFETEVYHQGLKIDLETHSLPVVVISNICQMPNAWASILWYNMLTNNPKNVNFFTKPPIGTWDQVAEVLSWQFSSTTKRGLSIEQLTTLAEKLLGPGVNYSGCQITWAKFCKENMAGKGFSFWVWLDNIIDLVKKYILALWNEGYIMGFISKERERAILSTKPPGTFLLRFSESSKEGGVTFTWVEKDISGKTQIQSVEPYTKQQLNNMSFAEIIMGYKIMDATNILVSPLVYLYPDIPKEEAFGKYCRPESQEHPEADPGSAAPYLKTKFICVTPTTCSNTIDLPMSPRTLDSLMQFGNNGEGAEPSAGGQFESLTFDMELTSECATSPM
Method in brief: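 HepG2, MRTU-transfected, 24 h dosing. RNA → RT → PCR → FAM label → HpaI → CE. Bidirectional fit vs DMSO.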

[18] = ATG_TA_CIS: Attagene CIS-FACTORIAL HepG2 Assay for human TA Basal Promoter (AID 2282964); conditions: HepG2 Attagene CIS-factorial TA basal promoter reporter; actives raise or lower the signal
Method in brief: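 Multiplexed mRNA reporter assay, HepG2, 24 h. Reporter cDNA amplified, 6-FAM primer-extended, HpaI-cut, CE-sized; DMSO = negative control and baseline.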

[19] = ATG_PXRE_CIS: Attagene CIS-FACTORIAL HepG2 Assay for human Pregnane X Receptor Element (PXRE) (AID 2282957); conditions: HepG2 Attagene CIS-FACTORIAL PXRE reporter, mRNA; actives raise or lower the signal
Method in brief: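 After a 24 h chemical incubation, total RNA from transfected HepG2 cells was reverse-transcribed and reporter cDNA amplified, FAM-labeled, HpaI-digested and sized by capillary electrophoresis. DMSO served as baseline for bidirectional curve fitting.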

## CC(=O)c1ccccc1N
[1]
  outcome: inactive
[2]
  outcome: inactive
[3]
  outcome: inactive
[4]
  outcome: inactive
[5]
  outcome: inactive
[6]
  outcome: inactive
[7]
  outcome: inactive
[8]
  outcome: inactive
[9]
  outcome: inactive
[10]
  outcome: inactive
[11]
  outcome: inactive
[12]
  outcome: inactive
[13]
  outcome: inactive
[14]
  outcome: inactive
[15]
  outcome: inactive
[16]
  outcome: inactive
[17]
  outcome: inactive
[18]
  outcome: inactive

## CCN(CC)c1ccc2c(c1)Oc1cc(N(CC)CC)ccc1C21OC(=O)c2ccccc21
[1]
  outcome: inactive
[2]
  outcome: inactive
[3]
  outcome: inactive
[4]
  outcome: inactive
[5]
  outcome: inactive
[7]
  outcome: inactive
[8]
  outcome: inactive
[9]
  outcome: inactive
[10]
  outcome: inactive
[11]
  outcome: inactive
[19]
  AC50: 1.04 µM (active)
[12]
  outcome: inactive
[13]
  outcome: inactive
[14]
  outcome: inactive
[15]
  outcome: inactive
[16]
  AC50: 17.6 µM (active)
[17]
  outcome: inactive
[18]
  outcome: inactive

## CN(C)C(C)(C)CO
[1]
  outcome: inactive
[2]
  outcome: inactive
[3]
  outcome: inactive
[4]
  outcome: inactive
[5]
  outcome: inactive
[6]
  outcome: inactive
[7]
  outcome: inactive
[8]
  outcome: inactive
[9]
  outcome: inactive
[10]
  outcome: inactive
[11]
  outcome: inactive
[19]
  outcome: inactive
[12]
  outcome: inactive
[13]
  outcome: inactive
[14]
  outcome: inactive
[15]
  outcome: inactive
[16]
  outcome: inactive
[17]
  outcome: inactive
[18]
  outcome: inactive

## NC(=O)C(F)(F)C(F)(F)C(F)(F)C(F)F
[1]
  outcome: inactive
[2]
  outcome: inactive
[3]
  outcome: inactive
[4]
  outcome: inactive
[5]
  outcome: inactive
[6]
  outcome: inactive
[7]
  outcome: inactive
[8]
  outcome: inactive
[9]
  outcome: inactive
[10]
  outcome: inactive
[11]
  outcome: inactive
[12]
  outcome: inactive
[13]
  outcome: inactive
[14]
  outcome: inactive
[15]
  outcome: inactive
[17]
  outcome: inactive
[18]
  outcome: inactive

## NCC(F)(F)C(F)(F)C(F)(F)C(F)(F)C(F)(F)C(F)(F)F
[1]
  outcome: inactive
[2]
  outcome: inactive
[3]
  outcome: inactive
[4]
  outcome: inactive
[6]
  outcome: inactive
[7]
  outcome: inactive
[8]
  outcome: inactive
[9]
  outcome: inactive
[10]
  outcome: inactive
[11]
  outcome: inactive
[19]
  outcome: inactive
[12]
  outcome: inactive
[13]
  outcome: inactive
[14]
  outcome: inactive
[16]
  outcome: inactive
[17]
  outcome: inactive
[18]
  outcome: inactive

## COCCOCCC[Si](C)(O[Si](C)(C)C)O[Si](C)(C)C
[1]
  outcome: inactive
[2]
  AC50: 51 µM (active)
[3]
  AC50: 8.99 µM (active)
[4]
  outcome: inactive
[6]
  outcome: inactive
[7]
  outcome: inactive
[9]
  outcome: inactive
[10]
  AC50: 8.38 µM (active)
[11]
  outcome: inactive
[19]
  AC50: 0.752 µM (active)
[12]
  outcome: inactive
[13]
  outcome: inactive
[14]
  AC50: 8.52 µM (active)
[16]
  AC50: 6.62 µM (active)
[17]
  outcome: inactive
[18]
  outcome: inactive

## CN(N=O)C(=O)N[C@@H]1[C@@H](O)[C@H](O)[C@@H](CO)O[C@@H]1O
[1]
  outcome: inactive
[2]
  outcome: inactive
[3]
  outcome: inactive
[4]
  outcome: inactive
[5]
  outcome: inactive
[6]
  outcome: inactive
[7]
  outcome: inactive
[8]
  outcome: inactive
[9]
  outcome: inactive
[11]
  outcome: inactive
[19]
  outcome: inactive
[12]
  outcome: inactive
[13]
  outcome: inactive
[14]
  outcome: inactive
[15]
  outcome: inactive
[16]
  outcome: inactive
[17]
  outcome: inactive
[18]
  outcome: inactive

## NC(O)(C(F)(F)F)C(F)(F)F
[1]
  outcome: inactive
[2]
  outcome: inactive
[3]
  outcome: inactive
[4]
  outcome: inactive
[5]
  outcome: inactive
[6]
  outcome: inactive
[7]
  outcome: inactive
[9]
  outcome: inactive
[10]
  outcome: inactive
[11]
  outcome: inactive
[19]
  outcome: inactive
[12]
  outcome: inactive
[13]
  outcome: inactive
[14]
  outcome: inactive
[15]
  outcome: inactive
[16]
  outcome: inactive
[17]
  outcome: inactive
[18]
  outcome: inactive
